Structures can show the parent of a compound that is named as a salt.
Tests used:
[1] = tested on: S. cerevisiae SK1 pCDA2-eGFP (USY613), sporulating; assay: CDA2-GFP sporulation assay sensitivity score (z-score vs DMSO controls); higher = stronger inhibition of sporulation, active = hit call of the paper;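 further: active if sensitivity score above 5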
[2] = tested on: S. cerevisiae NKY1551 his4x/his4B, sporulating; assay: HIS4 meiotic recombination assay sensitivity score (z-score vs DMSO controls); higher = stronger inhibition of sporulation/recombination, active = hit call of the paper;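 further: active if sensitivity score above 5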
[3] = tested on: S. cerevisiae AD1-9 (efflux-pump deficient), vegetative growth in YPD; assay: growth sensitivity score (doubling time z-score vs DMSO controls); higher = slower growth, strongly negative scores also mark growth inhibition (complete suppression), active = hit call of the paper
Procedure, shortened: (§1)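 Yeast (Saccharomyces cerevisiae BY4741 and AD1-9) was grown in rich medium in microtiter plates from a starting OD600 of 0.065, with optical density read every 15 min over 24 hours. The growth sensitivity score was the difference between compound and solvent-only means, divided by the solvent-only standard deviation. Every experiment had eight solvent-only wells.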

[4] = tested on: S. cerevisiae BY4741 (wild-type), vegetative growth in YPD; assay: as above
Procedure, shortened: as §1

C[C@]12C[C@H](O)[C@H]3[C@@H](CCC4=CC(=O)CC[C@@]43C)[C@@H]1CC[C@@H]2C(=O)CO [Corticosterone] (stock concentration (mM, diluted 1:100): 10)
inactive: CDA2-GFP sporulation assay sensitivity score [1] 3.57 | HIS4 meiotic recombination assay sensitivity score [2] 1.37 | growth sensitivity score [4] -0.97
active: growth sensitivity score [3] 2.14

CNCC[C@@H](Oc1ccccc1C)c1ccccc1 [Atomexetine hydrochloride] (stock concentration (mM, diluted 1:100): 8.7)
active: HIS4 meiotic recombination assay sensitivity score [2] 10.1 | growth sensitivity score [3] 5.57
inactive: CDA2-GFP sporulation assay sensitivity score [1] 0.57 | growth sensitivity score [4] 0.06

Cc1c(O)cccc1C(=O)N[C@@H](CSc1ccccc1)[C@H](O)CN1C[C@H]2CCCC[C@H]2C[C@H]1C(=O)NC(C)(C)C [Nelfinavir mesylate] (stock concentration (mM, diluted 1:100): 8.6)
active: growth sensitivity score [3] 16.2
inactive: CDA2-GFP sporulation assay sensitivity score [1] 4.48 | HIS4 meiotic recombination assay sensitivity score [2] 0.21 | growth sensitivity score [4] 0.56

COC(=O)C1=C(C)NC(C)=C(C(=O)OC(C)C)C1c1cccc2nonc12 (stereo not drawn) [Isradipine] (stock concentration (mM, diluted 1:100): 9.9)
active: HIS4 meiotic recombination assay sensitivity score [2] 5.46 | growth sensitivity score [3] 137
inactive: CDA2-GFP sporulation assay sensitivity score [1] 1.45 | growth sensitivity score [4] 0.93

Nc1nc(N)nc(-c2cc(Cl)ccc2Cl)n1 [Irsogladine maleate] (stock concentration (mM, diluted 1:100): 6.9)
inactive: CDA2-GFP sporulation assay sensitivity score [1] 0.91 | HIS4 meiotic recombination assay sensitivity score [2] -0.77 | growth sensitivity score [3] -0.44 | growth sensitivity score [4] -1.26

NC(=O)OCC(COC(N)=O)c1ccccc1 [Felbamate] (stock concentration (mM, diluted 1:100): 14)
inactive: CDA2-GFP sporulation assay sensitivity score [1] -0.27 | HIS4 meiotic recombination assay sensitivity score [2] -0.45 | growth sensitivity score [3] -0.62 | growth sensitivity score [4] -0.94

CC(Oc1c(Cl)cccc1Cl)C1=NCCN1 (stereo not drawn) [Lofexidine hydrochloride] (stock concentration (mM, diluted 1:100): 10)
inactive: CDA2-GFP sporulation assay sensitivity score [1] 7.06 | HIS4 meiotic recombination assay sensitivity score [2] 1.48 | growth sensitivity score [3] -0.79 | growth sensitivity score [4] 0.09

CC1CCN(CCCC(=O)c2ccc(F)cc2)CC1 [Metylperon] (stock concentration (mM, diluted 1:100): 10)
inactive: CDA2-GFP sporulation assay sensitivity score [1] 4.44 | HIS4 meiotic recombination assay sensitivity score [2] 0.9 | growth sensitivity score [3] 1 | growth sensitivity score [4] 1.93

O=C1c2c(O)cc(O)cc2OC(c2ccc(O)c(O)c2)C1O (stereo not drawn) [Taxifolin] (stock concentration (mM, diluted 1:100): 10)
inactive: CDA2-GFP sporulation assay sensitivity score [1] -0.07 | HIS4 meiotic recombination assay sensitivity score [2] -0.97 | growth sensitivity score [3] -0.46 | growth sensitivity score [4] -0.85

C=CC1=C(C(=O)O)N2C(=O)[C@@H](NC(=O)/C(=N\O)c3csc(N)n3)[C@H]2SC1 [Cefdinir] (stock concentration (mM, diluted 1:100): 10)
inactive: CDA2-GFP sporulation assay sensitivity score [1] 3.95 | HIS4 meiotic recombination assay sensitivity score [2] 0 | growth sensitivity score [3] -1.07 | growth sensitivity score [4] -0.67

O=c1cnn([C@@H]2O[C@H](CO)[C@@H](O)[C@H]2O)c(=O)[nH]1 [6-Azauridine] (stock concentration (mM, diluted 1:100): 10)
inactive: CDA2-GFP sporulation assay sensitivity score [1] 0.6 | HIS4 meiotic recombination assay sensitivity score [2] -1.27 | growth sensitivity score [3] 0.13 | growth sensitivity score [4] 0.64

C[C@H]1COc2c(C3(N)CC3)c(F)cc3c(=O)c(C(=O)O)cn1c23 [Pazufloxacin] (stock concentration (mM, diluted 1:100): 10)
inactive: CDA2-GFP sporulation assay sensitivity score [1] 0.17 | HIS4 meiotic recombination assay sensitivity score [2] -0.93 | growth sensitivity score [3] 0.07 | growth sensitivity score [4] -1.05

C=CC1=C(C(=O)O)N2C(=O)[C@@H](NC(=O)/C(=N\OCC(=O)O)c3csc(N)n3)[C@H]2SC1 [Cefixime trihydrate] (stock concentration (mM, diluted 1:100): 10)
inactive: CDA2-GFP sporulation assay sensitivity score [1] 2.05 | HIS4 meiotic recombination assay sensitivity score [2] -3.32 | growth sensitivity score [3] -1.39 | growth sensitivity score [4] -0.62

Cc1cccc(Nc2ccncc2S(=O)(=O)NC(=O)NC(C)C)c1 [Torasemide] (stock concentration (mM, diluted 1:100): 9.9)
inactive: CDA2-GFP sporulation assay sensitivity score [1] -0.45 | HIS4 meiotic recombination assay sensitivity score [2] 0.74 | growth sensitivity score [4] -0.66
-2.4: growth sensitivity score [3]

Clc1cccc(Cl)c1NC1=NCCN1 [Clonidine] (stock concentration (mM, diluted 1:100): 10)
inactive: CDA2-GFP sporulation assay sensitivity score [1] -1.29 | HIS4 meiotic recombination assay sensitivity score [2] -0.25 | growth sensitivity score [3] -1.44 | growth sensitivity score [4] -1.97

C[C@H](CCC(=O)O)[C@H]1CC[C@H]2[C@@H]3C(=O)C[C@@H]4CC(=O)CC[C@]4(C)[C@H]3CC(=O)[C@]12C [Dehydrocholic acid] (stock concentration (mM, diluted 1:100): 10)
inactive: CDA2-GFP sporulation assay sensitivity score [1] 0.09 | HIS4 meiotic recombination assay sensitivity score [2] -0.93 | growth sensitivity score [3] -1.13 | growth sensitivity score [4] -0.69

O=C(c1ccc(F)cc1)C1CCN(CCn2c(=S)[nH]c3ccccc3c2=O)CC1 [Altanserin] (stock concentration (mM, diluted 1:100): 10)
inactive: CDA2-GFP sporulation assay sensitivity score [1] 2.43 | HIS4 meiotic recombination assay sensitivity score [2] -0.6 | growth sensitivity score [3] -0.28 | growth sensitivity score [4] -0.21
